± gives the standard deviation of the averaged measurements.
Each compound was assayed on MDA-MB-231 (assay: kynurenine production, fold change vs DMSO IFNg/TNF control; higher = more kynurenine produced (less inhibition)). Conditions: pre-treatment time: 18 h then 24 h IFNg/TNF.
Summary of the method: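 MDA-MB-231 cells were seeded in 96-well plates at 7 × 10^4/well and, 24 h later, pre-treated for 18 h with each natural product in 0.1% DMSO. They were then stimulated for 24 h at 37°C with IFNγ (1 U/ml) and TNF (6.25 ng/ml). Supernatants were treated with trichloroacetic acid and p-dimethylaminobenzaldehyde and read at 492 nm against 0–100 μM standards. Kynurenine production is expressed as fold change over cytokine-stimulated vehicle wells on the same plate and, in the first screening round, averaged across duplicate plates.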

Row | Structure (SMILES) | kynurenine production
1 | COc1ccc(SC)cc1 [4-methoxythioanisole] (compound dose: 10 uM) | 0.973 ± 0.12
2 | C=C(C(=O)O)[C@@H]1CC[C@@H](C)[C@@H]2CCC(C)=C[C@@H]21 [Artemisic acid] (compound dose: 10 uM) | 0.594 ± 0.14
3 | O=C(O)c1cncc(C(=O)O)c1 [3-5-pyridinedicarboxylic acid] (compound dose: 10 uM) | 0.983 ± 0.025
4 | C=C1CCC[C@]2(C)C=C3OC(=O)C(C)=C3C[C@@H]12 [Atractylenolide I] (compound dose: 10 uM) | 0.853 ± 0.2
5 | C[C@@H]1O[C@@H](O[C@H]2[C@H](O[C@H]3CC[C@]4(C)[C@H]5CC=C6[C@@H]7CC(C)(C)CC[C@]7(C(=O)O)CC[C@@]6(C)[C@]5(C)CC[C@H]4C3(C)C)OC[C@H](O[C@@H]3O[C@H](CO)[C@@H](O)[C@H](O)[C@H]3O)[C@@H]2O)[C@H](O)[C@H](O)[C@H]1O [Hederacolchiside A1] (compound dose: 10 uM) | 0.396 ± 0.15
6 | COc1ccc(-c2cc(=O)c3c(O)c(OC)c(O[C@@H]4O[C@H](CO[C@@H]5O[C@@H](C)[C@H](O)[C@@H](O)[C@H]5O)[C@@H](O)[C@H](O)[C@H]4O)cc3o2)cc1 [Pectolinarin] (compound dose: 10 uM) | 0.907 ± 0.2
7 | O[C@H]1[C@H]2c3cc4c(cc3CN3CC[C@H](C[C@@H]1O)[C@H]23)OCO4 [Dihydrolycorine] (compound dose: 10 uM) | 0.723 ± 0.022
8 | COc1cc2c(cc1O)C(Cc1ccc(O)cc1)[N+](C)(C)CC2 (stereo unspecified) [Magnocurarine] (compound dose: 10 uM) | 0.937 ± 0.083
9 | CC(=O)O[C@H]1CC/C(C)=C/CC/C(C)=C/C[C@]2(C(C)C)CC[C@@]1(C)O2 [Incensole Acetate] (compound dose: 10 uM) | 0.941 ± 0.18
10 | C=C[C@@]1(C)CC(=O)[C@]2(O)[C@@]3(C)[C@@H](O)CCC(C)(C)[C@@H]3[C@H](O)[C@H](OC(C)=O)[C@@]2(C)O1 [Forskolin] (compound dose: 10 uM) | 1.37 ± 0.25
11 | C/C=C(/C)C(=O)O[C@H]1[C@H](O)[C@]2(COC(C)=O)[C@H](O)C[C@]3(C)C(=CC[C@@H]4[C@@]5(C)CC[C@H](O[C@@H]6O[C@H](C(=O)O)[C@@H](O[C@@H]7O[C@H](CO)[C@@H](O)[C@H](O)[C@H]7O)[C@H](O)[C@H]6O[C@@H]6O[C@H](CO)[C@@H](O)[C@H](O)[C@H]6O)[C@](C)(CO)[C@@H]5CC[C@]43C)[C@@H]2CC1(C)C [Isoescin IB] (compound dose: 10 uM) | 0.802 ± 0.12
12 | C=C(C)[C@@H]1CC[C@]2(C(=O)O)CC[C@]3(C)[C@H](CC[C@@H]4[C@@]5(C)CC[C@H](OC(=O)CC(C)(C)C(=O)O)C(C)(C)[C@@H]5CC[C@]43C)[C@@H]12 [Bevirimat] (compound dose: 10 uM) | 0.778 ± 0.15
13 | CC(=O)O[C@]12CCC(C)=CC[C@]13CC[C@H]2[C@@](C)(/C=C/C=C(\C)C(=O)O)OC3=O [Pseudolaric Acid  A] (compound dose: 10 uM) | 0.449 ± 0.12
14 | C[C@@H]1C[C@@H]2O[C@@]3(O[C@@H]2C(C)(C)O)[C@H](O)[C@@]2(C)[C@@H]4CC[C@H]5C(C)(C)[C@@H](O)CC[C@@]56C[C@@]46CC[C@]2(C)[C@@H]13 [Cimigenol] (compound dose: 10 uM) | 0.778 ± 0.31
15 | C/C1=C\CC/C(C)=C/C2C(CC/C(C)=C/CC1)C2(C)C (stereo unspecified) [Casbene] (compound dose: 10 uM) | 0.871 ± 0.056
16 | COc1ccc2cc1Oc1ccc(cc1)C[C@H]1c3cc(c(OC)cc3CCN1C)Oc1c(OC)c(OC)cc3c1[C@H](C2)N(C)CC3 [Tetrandrine] (compound dose: 10 uM) | 1.11 ± 0.024
17 | C[C@H]1[C@H](C)CC[C@]2(C(=O)O)CC[C@]3(C)C(=CC[C@@H]4[C@@]5(C)C[C@@H](O)[C@H](O)[C@@](C)(CO)[C@@H]5[C@H](O)C[C@]43C)[C@H]12 [Madecassic acid] (compound dose: 10 uM) | 0.839 ± 0.093
18 | COC(=O)C1=CO[C@@H](O[C@@H]2O[C@H](CO)[C@@H](O)[C@H](O)[C@H]2O)[C@@H]2[C@@H](C)CC(=O)[C@]12O [Hastatoside] (compound dose: 10 uM) | 0.797 ± 0.12
19 | C[C@@H]1O[C@@H](O[C@H]2[C@H](OC(=O)[C@]34CCC(C)(C)C[C@H]3C3=CC[C@@H]5[C@@]6(C)C[C@H](O)[C@H](O[C@@H]7O[C@H](CO)[C@@H](O)[C@H](O[C@@H]8O[C@H](CO)[C@@H](O)[C@H](O)[C@H]8O)[C@H]7O)C(CO)(CO)[C@@H]6CC[C@@]5(C)[C@]3(C)C[C@H]4O)OC[C@H](O)[C@@H]2O)[C@H](O)[C@H](O)[C@H]1O[C@@H]1OC[C@@H](O)[C@H](O[C@@H]2OC[C@](O)(CO)[C@H]2O)[C@H]1O [Platycodin D2] (compound dose: 10 uM) | 0.301 ± 0.043
20 | C[C@@H]1O[C@@H](O[C@H]2[C@H](O[C@H]3CC[C@@]4(C)[C@@H](CC[C@]5(C)[C@@H]4CC=C4[C@@H]6CC(C)(C)CC[C@]6(C(=O)O[C@@H]6O[C@H](CO[C@@H]7O[C@H](CO)[C@@H](O[C@@H]8O[C@@H](C)[C@H](O)[C@@H](O)[C@H]8O)[C@H](O)[C@H]7O)[C@@H](O)[C@H](O)[C@H]6O)CC[C@]45C)[C@]3(C)CO)OC[C@H](O)[C@@H]2O)[C@H](O)[C@H](O)[C@H]1O [Hederacoside C] (compound dose: 10 uM) | 1.25 ± 0.18
21 | C=C(C)[C@H]1CC=C(C)CC1 [(r)-(+)-limonene] (compound dose: 10 uM) | 0.907 ± 0.04

Source: the supplement of paper PMC13094657
